Compound activity (PubChem BioAssay)
Compounds with a hit are over-represented: about 2.4% of the library has one in this group of screens.
D2 ag-1: Beta-Arrestin HTS for Positive Allosteric Modulators of the Human D2 Dopamine Receptor: Agonists; actives 0.084% (n = 360,000); DiscoveRx PathHunter D2 beta-arrestin, luminescence, 90 min; 100% = 57 uM dopamine signal; D(2) dopamine receptor (Homo sapiens), P14416; activation, % (concentration not given with the values); in the data active means activation above about 40%
Target sequence (P14416 whole entry, looked up): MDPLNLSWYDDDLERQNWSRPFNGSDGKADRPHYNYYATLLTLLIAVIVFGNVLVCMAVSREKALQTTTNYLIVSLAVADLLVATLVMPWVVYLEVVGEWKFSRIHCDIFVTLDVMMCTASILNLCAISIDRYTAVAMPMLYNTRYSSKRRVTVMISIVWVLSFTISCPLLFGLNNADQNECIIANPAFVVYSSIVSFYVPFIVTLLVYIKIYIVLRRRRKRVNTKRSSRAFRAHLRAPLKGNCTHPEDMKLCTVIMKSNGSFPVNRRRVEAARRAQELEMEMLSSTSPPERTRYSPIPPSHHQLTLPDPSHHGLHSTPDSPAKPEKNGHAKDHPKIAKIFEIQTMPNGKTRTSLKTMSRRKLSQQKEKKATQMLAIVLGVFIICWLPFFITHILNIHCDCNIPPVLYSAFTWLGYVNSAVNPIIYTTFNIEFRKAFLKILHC
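Agonist mode: compounds alone added to overnight-plated D2 PathHunter cells for 90 min at 37 C, with 57 uM final dopamine (EC100) defining full response. Beta-arrestin recruitment detected by chemiluminescent reagent, read after 1 h at ambient temperature.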
D2 ag-2: HTS Assay for Allosteric Agonists of the Human D2 Dopamine Receptor: Primary Screen for Agonists | HEK293 T-REx D2 cells, calcium flux agonist mode | activation, % at 2 µM | D(2) dopamine receptor (Homo sapiens), P14416 | AID 485358, 2010 | actives 0.53% (n = 340,000);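 active means activation over 3 SD above normal in the single-dose calcium agonist read, cut at about 30% in these data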
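Calcium-flux readout, 1 cycle/sec over 180 s following compound pin transfer, in inducible HEK293 Trex D2 cells (force-coupled); dopamine controls included. Positive calcium responses during this window marked compounds as potential agonists.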
D2 PAM-1: Beta-Arrestin HTS for Positive Allosteric Modulators of the Human D2 Dopamine Receptor: Potentiators; actives 0.23% (n = 360,000); D(2) dopamine receptor (Homo sapiens), P14416; DiscoveRx D2 beta-arrestin cells, luminescence, 90 min; 100% = 57 uM dopamine signal; potentiation, % (no concentration beside the values); in the data active means potentiation above about 50%
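D2 cells co-treated with compound plus 50 nM dopamine (EC20) for 90 min at 37 deg C to detect potentiation. Beta-arrestin recruitment was read as enzyme-fragment luminescence after 1 h at ambient temperature. Full response was set by 57 uM dopamine.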
D2 antag: HTS Assay for Allosteric Antagonists of the Human D2 Dopamine Receptor: Primary Screen for Antagonists; D(2) dopamine receptor (Homo sapiens), P14416; HEK293 TREx D2 cells, calcium flux, dopamine EC80; inhibition, % at 10 µM; actives 2% (n = 340,000); AID 485344, 2010; in the data active means inhibition above about 30%; inactive means below that, where a call was filed
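Tetracycline-induced HEK293 T-REx cells expressing D2 force-coupled to calcium signalling were dye-loaded, exposed to compound for 180 s, then challenged with an EC80 of dopamine; calcium flux was followed kinetically for a further 180 s.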
D2 PAM-2: HTS Assay for Positive Allosteric Modulators of the Human D2 Dopamine Receptor: Primary Screen for Potentiators | actives 0.34% (n = 340,000) | potentiation, % at 10 µM | AID 485347, 2010 | D(2) dopamine receptor (Homo sapiens), P14416 | HEK293 T-REx D2, calcium flux, EC20 dopamine potentiation;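 active means potentiation over 3 SD above the plate norm, cut at about 30% in these data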
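Potentiation of an EC20 dopamine calcium response measured kinetically over 180 s, after a preceding 180 s compound-only read flagging agonists. Cells: inducible Hek293 Trex D2 line, 4000/well, cultured overnight at 30 C before dye loading.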
Of the large screens only hits and unclear results are named; the others gave an inactive call.

COc1ccc(CN2CCN(Cc3ccco3)CC2)cc1	none (no result: D2 ag-2, D2 antag, D2 PAM-2)
Nc1nc(CN2CCN(C(=O)c3ccco3)CC2)nc(Nc2cccc(Cl)c2)n1	D2 ag-1 inconclusive, D2 ag-2 38
CCC(=O)c1ccc(OCC(=O)NCCC2=CCCCC2)c(OC)c1	none
Cc1ccc(NC(=O)COC(=O)/C=C/c2cccc(Cl)c2)cc1S(=O)(=O)N1CCOCC1	none
COc1cc(OC)c(C(=O)NC23CC4CC(CC(C4)C2)C3)cc1OC	D2 PAM-1 65.1
COc1ccc(NC(=O)C(=O)NCCN2CCN(C(=O)c3ccc(C)cc3)CC2)cc1	D2 antag 46.0
CCOC(=O)C1=C(C)N(CCCCCC(=O)O)C(=O)NC1c1ccc([N+](=O)[O-])cc1 (configuration not stated)	D2 ag-2 31
CCCCCOC(=O)CSc1nc2sc3c(c2c(=O)n1-c1ccccc1)CC(C)(CC)OC3 (configuration not stated)	none (no result: D2 ag-1, D2 PAM-1, D2 antag)
OC(COCc1cccs1)CN1CCN(c2cccc(C(F)(F)F)c2)CC1 (configuration not stated)	D2 antag 50
CN(C(=O)CCc1nc(-c2ccccc2F)no1)c1ccc(Cl)cc1	none (no result: D2 ag-1, D2 PAM-1, D2 antag)
Nc1c(-c2nc(-c3cccs3)no2)nnn1-c1ccccc1Cl	none (no result: D2 ag-1, D2 ag-2, D2 PAM-1, D2 antag)
CCSC1=NC2(CCN(C(=O)NC3CCCCC3)CC2)N=C1c1ccc(Cl)cc1	none (no result: D2 ag-1, D2 PAM-1, D2 antag)
Nc1nc2c(s1)CCc1c-2cnn1-c1ccccc1	D2 ag-1 40.5
COc1ccc(C(=O)Nc2nnc(SCc3cc(=O)c4cc(C)ccc4[nH]3)s2)cc1OC	none (no result: D2 ag-1, D2 PAM-1, D2 antag)
O=C(N/N=C/c1cc2c(cc1Br)OCO2)c1ccccn1	none
Cc1ccc(NC2CCCN(C(=O)c3cccnc3)C2)cc1C (configuration not stated)	D2 antag 36
Fc1ccc(-n2ncc3c(Nc4cccc(Cl)c4)ncnc32)cc1	none (no result: D2 ag-1, D2 PAM-1, D2 antag)
CCC(=O)Nc1nc2ccc(NC(=O)c3cc(OC)c(OC)c(OC)c3)cc2s1	D2 PAM-2 31
O=C(c1ccccc1)N1CCCC(c2nc3c(nnn3Cc3ccc(F)cc3F)c(=O)[nH]2)C1 (configuration not stated)	none (no result: D2 ag-1, D2 PAM-1, D2 antag)
CC(C)n1c(=O)c2oc3ccccc3c2n(CC(=O)Nc2ccccc2Cl)c1=O	none (no result: D2 ag-1, D2 PAM-1, D2 antag)
CC(=O)Nc1ccc(NC(=O)C(C)OC(=O)CC2CCCC2)cc1 (configuration not stated)	none
O=C1CC(c2ccc3c(c2)OCO3)c2cc3c(cc2N1)OCO3 (configuration not stated)	none
[N-]=C=C1C(=S)NC(=O)[C@H]([n+]2ccccc2)[C@H]1c1ccc(Cl)cc1	none
COC(=O)C1=C(C)OC(N)=C(C#N)C1c1cc2cc(C)ccc2nc1Cl (configuration not stated)	none
O=C1NC[C@@H](Cc2cccc3ccccc23)N(CC2(c3ccccc3)CC2)C1=O	D2 PAM-2 32.4
Cn1cc(CN2CCN(c3ccccc3)CC2)c2ccccc21	D2 ag-2 74.1, D2 antag 80.9
Fc1ccccc1OCCCN1CCOCC1	D2 antag 31
COc1ccc(NC(=O)c2cc(S(=O)(=O)N3CCCC3)c[nH]2)cc1	none
CCc1cccc(C)c1NC(=O)c1ccc(CN2CCc3ccccc3C2)cc1	D2 antag 55
CCCCOC(=O)c1ccc(NS(=O)(=O)c2c(C)nc3scc(C)n3c2=O)cc1	none (no result: D2 ag-1, D2 PAM-1, D2 antag)
O=C(O)c1ccc(Cl)c(NC(=S)NC(=O)c2cccc(COc3ccccc3)c2)c1	D2 antag 36
CCN1C(=O)c2ccccc2S(=O)c2ccc(C(=O)N3CCCCCC3)cc21 (configuration not stated)	D2 antag 32
Cc1cc(/C(N)=N/OC(=O)c2cccc(Cl)c2)no1	D2 antag 49.8
COc1ccc(OCCOC(=O)c2ccc(F)c(S(=O)(=O)N3CCOCC3)c2)cc1	D2 antag 49
CC(C)OP(=O)(c1ccc(N(C)C)cc1)C(O)c1ccncc1 (configuration not stated)	D2 antag 32
COc1ccc(CCNC(=S)NCCc2ccc(OC)c(OC)c2)cc1OC	none
CCCNCC(O)COc1ccccc1C(=O)CCc1ccccc1 (configuration not stated)	D2 antag 35.1 (no result: D2 ag-1, D2 ag-2, D2 PAM-1, D2 PAM-2)
CCOC(=O)c1ccc(NC(=O)CSc2nnc(CNc3ccc(C)cc3)n2C)cc1	D2 PAM-1 50
CC1CCN(S(=O)(=O)c2cc(C(=O)NC3(C)CCS(=O)(=O)C3)ccc2Br)CC1 (configuration not stated)	D2 antag 31
CC(C)c1nc2ccc(C(=O)Nc3ccccc3F)cc2o1	none (no result: D2 ag-1, D2 PAM-1, D2 antag)
COc1ccc(S(N)(=O)=O)cc1C(=O)NCCCN1CCN(c2ccc(C)cc2)CC1	D2 antag 49
C=CCn1c(SCC(=O)c2cccs2)nc2sc(C)c(C)c2c1=O	none (no result: D2 ag-2, D2 antag, D2 PAM-2)
COc1ccccc1N1CCN(C2CCCN(Cc3cc(F)cc(F)c3)C2)CC1 (configuration not stated)	D2 antag 40.9
Cc1ccsc1/C=N/NC(=O)c1ccncc1	none
Cc1ccc2c(c1)cc1c(=O)n(CC(=O)NCc3ccco3)nc(C)n12	none (no result: D2 ag-1, D2 PAM-1, D2 antag)
OCC1(Cc2ccccc2)CCN(Cc2cnn(-c3ccccc3F)c2)CC1	D2 antag 31
COc1ccc(CCNC(=O)COC(=O)c2cccs2)cc1	D2 antag 37
COc1ccc(N2CCN(C(=O)c3cnn(-c4ccc(OC)cc4)c3C3CCN(C(=O)OC(C)(C)C)CC3)CC2)cc1	none (no result: D2 ag-1, D2 PAM-1, D2 antag, D2 PAM-2)
CCCCNC(=O)Nc1ccc2c(c1)N(C)C(=O)c1ccccc1S2	D2 antag 46
Cc1nn(CC(=O)NCCCc2ccccc2)c(=O)c2cc3occc3n12	D2 antag 32
CC1CC(C)CN(C(=O)COC(=O)c2cccc([N+](=O)[O-])c2)C1 (configuration not stated)	none
NC(=S)N/N=C/c1ccc2ccccc2c1	D2 antag 48.1
O=C(NC1=C(Nc2ccc(F)cc2)C(=O)c2ccccc2C1=O)c1ccc(Cl)cc1	D2 PAM-1 70
COc1ccccc1NS(=O)(=O)c1cccc2cccnc12	D2 antag 31.1
Cc1c(C(=O)N2CCCC2)oc2c1-c1nn(CC(=O)NC(C)c3ccccc3)cc1CC2 (configuration not stated)	none (no result: D2 ag-1, D2 PAM-1, D2 antag)
COc1ccc(/C=C2\CCCC(C(=O)C(F)(F)F)=C2O)cc1	none
Cc1ccc(NC(=O)CCNS(=O)(=O)c2cccc3nonc23)cc1	D2 antag 31
CCOC(=O)c1c(C)n(C)c2ccc(OCC(O)CN3CCN(C)CC3)cc12 (configuration not stated)	none
